# Reference: PubChem BioAssay (EPA / NIEHS)
# “And” between values parts separate entries of the source, which are not always exact repeats. Identical values can stand only once. Results filed as inconclusive are left out. The source made the active and inactive calls. How the source made its calls: active means hit-call score of the fitted dose curve at least 0.9, where 1 is the maximum; inconclusive means response in the unintended direction; inactive means score below 0.9.
# Tests used:
# [1] = ACEA_AR_agonist_AUC_viability: ACEA Biosciences xCELLigence Real-Time Cell Analysis on Androgen Receptor Agonism for Viability (AID 2283775);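 on AC50: viability read 80 hours after compound addition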
# How it was run: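 Real-time impedance tracking of 22Rv1 growth, readings every 5 min for 5 h then hourly; area-under-curve viability endpoint at 80 hours, relative to DMSO. Compounds at eight concentrations, 1:4 steps, top 100 uM, n = 2.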
# [2] = ACEA_AR_antagonist_AUC_viability: ACEA Biosciences xCELLigence Real-Time Cell Analysis on Androgen Receptor Antagonism for Viability (AID 2283776);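 further: 22Rv1 human prostate cancer cells growing on impedance electrode plates; hits lower the growth signal relative to DMSO meaning cytotoxicity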
# How it was run: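 Viability endpoint from label-free cell-index monitoring: 22Rv1 cultures treated with an eight-point 1:4 dilution series starting at 100 uM final, AUC at 80 h fitted against DMSO.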
# [3] = ArunA_Migration_hNP: ArunA Biomedical's Oris Neuroprogenitor (hNP) Cell Migration Assay (AID 2283754)
# How it was run: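 Human H9-derived hNP1 neuroprogenitors on Matrigel with LIF/bFGF, plated around seeding stoppers for 16 h at 37C; stoppers removed at start of 72 h chemical exposure. Calcein-AM staining, fluorescence 494/517 nm in detection zone; loss-of-signal vs DMSO; cytochalasin D control.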
# [4] = ArunA_Migration_hNC: ArunA Biomedical's Oris Neural Crest (hNC) Cell Migration Assay (AID 2283755)
# How it was run: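 Human H9-derived neural crest stem cells, 60,000/well on Matrigel, 16 h at 37C, then 72 h chemical exposure after seeding-stopper removal. Migration into detection zone read as calcein-AM fluorescence (ex494/em517), relative to DMSO.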
# [5] = ArunA_NOG_NucleusCount: ArunA Biomedical's Neurite Outgrowth (NOG) Assay for Nucleus Count (AID 2283756)
# How it was run: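 Human H9-derived differentiated neurons were exposed for 48 h right after seeding. Hoechst-stained nuclei gated by size and intensity were counted by automated high-content imaging as viable neurons. Loss of signal vs DMSO.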
# [6] = ArunA_NOG_NeuriteLength: ArunA Biomedical's Neurite Outgrowth (NOG) Assay for Neurite Length (AID 2283757)
# How it was run: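 Differentiated human H9-derived neurons were exposed for 48 h from seeding, then stained with Hoechst and βIII-tubulin. Automated high-content imaging gave total neurite length per valid neuron, counting processes >10 um. Loss of signal was scored versus DMSO.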
# [7] = ArunA_NOG_NeuritesPerNeuron: ArunA Biomedical's Neurite Outgrowth (NOG) Assay for Neurites Per Neuron (AID 2283758)
# How it was run: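 Differentiated human H9-derived neurons exposed to chemicals for 48 h from seeding, then stained with Hoechst and βIII-tubulin/DyLight 488. Automated imaging counted neurites (processes >10 um) per valid neuron; loss of signal versus DMSO scored.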
# [8] = ArunA_NOG_BranchPointsPerNeurite: ArunA Biomedical's Neurite Outgrowth (NOG) Assay for Branch Points Per Neurite (AID 2283759)
# How it was run: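 Automated image analysis traced neurites (processes >10 um) from valid cell bodies after Hoechst and βIII-tubulin staining. hNN cells from H9 embryonic stem cells, 48 h exposure. Fitted bidirectionally against DMSO.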
# [9] = molecular target: Luciferin 4-monooxygenase (Photinus pyralis) (UniProt P08659); assay: CCTE_Simmons_QuantiLum_inhib_2: CCTE's Firefly Luciferase Inhibition Assay, Simmons Lab (AID 2283767);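 on AC50: potency for inhibitors that lower luciferase luminescence relative to DMSO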
# Luciferin 4-monooxygenase (Photinus pyralis), sequence (P08659 whole entry, looked up): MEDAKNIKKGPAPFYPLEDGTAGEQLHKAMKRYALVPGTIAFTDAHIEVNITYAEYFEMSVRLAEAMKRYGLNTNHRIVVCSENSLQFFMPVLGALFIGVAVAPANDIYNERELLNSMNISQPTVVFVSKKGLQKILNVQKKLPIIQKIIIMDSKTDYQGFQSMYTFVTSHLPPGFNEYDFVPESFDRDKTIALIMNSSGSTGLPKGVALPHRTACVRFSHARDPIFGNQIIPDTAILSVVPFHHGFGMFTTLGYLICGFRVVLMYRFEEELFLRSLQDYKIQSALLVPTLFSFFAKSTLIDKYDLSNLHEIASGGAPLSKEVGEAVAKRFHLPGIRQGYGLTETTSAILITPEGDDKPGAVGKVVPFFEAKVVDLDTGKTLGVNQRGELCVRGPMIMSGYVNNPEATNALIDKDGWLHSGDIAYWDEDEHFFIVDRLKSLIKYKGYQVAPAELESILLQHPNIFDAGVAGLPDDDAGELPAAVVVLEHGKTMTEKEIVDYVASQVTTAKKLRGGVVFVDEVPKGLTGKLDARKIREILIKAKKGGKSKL
# How it was run: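 Luminescence loss relative to DMSO vehicle defines inhibition; detection reagent containing 150 uM D-luciferin and 147 uM dATP (final, pH 7.8) is injected immediately before each read. Enzyme is preincubated with an 8-point titration (5 nM–87.5 uM final) for 30 min at 37C.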
# [10] = test system: zebrafish Androgen Receptor (AR), gene 100005148; assay: ATG_zfAR_XSP1: Attagene TRANS-FACTORIAL Multi-Species (XSP1) HepG2 Assay for zebrafish Androgen Receptor (AR) (AID 2283771)
# How it was run: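 HepG2 cells were transiently transfected with a zebrafish AR-GAL4 reporter system and partially stimulated with 3 nM 6-alpha-fluorotestosterone. Reporter mRNA was measured after 24 h dosing by RT-PCR with capillary electrophoresis, and gain-of-signal was fitted relative to DMSO.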
# [11] = molecular target: zebrafish Estrogen Receptor (ESR1), esr1 (gene 259252) (UniProt P57717); assay: ATG_zfER1_XSP1: Attagene TRANS-FACTORIAL Multi-Species (XSP1) HepG2 Assay for zebrafish Estrogen Receptor (ESR1) (AID 2283772)
# zebrafish Estrogen Receptor (ESR1), esr1 (gene 259252), sequence (P57717 whole entry, looked up, the tested form may be a part): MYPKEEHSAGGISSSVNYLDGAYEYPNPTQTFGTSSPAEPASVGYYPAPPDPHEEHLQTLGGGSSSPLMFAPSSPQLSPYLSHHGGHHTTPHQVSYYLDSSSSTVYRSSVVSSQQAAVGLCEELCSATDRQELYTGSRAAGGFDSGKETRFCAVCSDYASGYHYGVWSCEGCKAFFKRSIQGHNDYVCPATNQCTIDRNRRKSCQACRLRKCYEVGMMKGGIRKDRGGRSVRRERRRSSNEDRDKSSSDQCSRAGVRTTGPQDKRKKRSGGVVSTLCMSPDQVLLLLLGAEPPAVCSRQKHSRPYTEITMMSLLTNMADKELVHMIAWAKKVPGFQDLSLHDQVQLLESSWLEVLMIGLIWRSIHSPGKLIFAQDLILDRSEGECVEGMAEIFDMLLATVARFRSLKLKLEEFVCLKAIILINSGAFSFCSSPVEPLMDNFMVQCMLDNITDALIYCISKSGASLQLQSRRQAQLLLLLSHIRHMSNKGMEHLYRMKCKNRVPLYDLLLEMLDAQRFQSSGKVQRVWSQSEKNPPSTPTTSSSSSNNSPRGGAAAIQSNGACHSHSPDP
# How it was run: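 Reporter mRNA induction, gauged via RT-PCR/capillary electrophoresis fluorescence relative to DMSO controls, in HepG2 cells transiently carrying GAL4-UAS reporter units; 24 h dosing.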
# [12] = test system: zebrafish Estrogen Receptor (ESR2B), gene 317733; assay: ATG_zfER2b_XSP1: Attagene TRANS-FACTORIAL Multi-Species (XSP1) HepG2 Assay for zebrafish Estrogen Receptor (ESR2B) (AID 2283773)
# How it was run: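 HepG2 cells transiently transfected with multiple GAL4-UAS reporter units expressing chimeric zebrafish ER2b-Gal4; 24 h chemical exposure with 3 nM 6-alpha-fluorotestosterone present. Reporter mRNA measured by RT-PCR and capillary electrophoresis; gain of signal fitted versus DMSO.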
# [13] = test system: frog Estrogen Receptor (ESR2), gene 100174814; assay: ATG_frER2_XSP1: Attagene TRANS-FACTORIAL Multi-Species (XSP1) HepG2 Assay for frog Estrogen Receptor (ESR2) (AID 2283774)
# How it was run: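 HepG2 cells transiently transfected with GAL4-UAS multiplexed reporter units expressing chimeric NR-Gal4 proteins; reporter mRNA measured 24 h after dosing by RT-PCR, FAM labeling, HpaI digestion and capillary electrophoresis. Gain-of-signal relative to DMSO; 3 nM 6-alpha-fluorotestosterone present.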
# [14] = molecular target: chicken Estrogen Receptor (ESR1), ESR1 (gene 396099) (UniProt P06212); assay: ATG_chERa_XSP1: Attagene TRANS-FACTORIAL Multi-Species (XSP1) HepG2 Assay for chicken Estrogen Receptor (ESR1) (AID 2283779)
# chicken Estrogen Receptor (ESR1), ESR1 (gene 396099), sequence (P06212 whole entry, looked up, the tested form may be a part): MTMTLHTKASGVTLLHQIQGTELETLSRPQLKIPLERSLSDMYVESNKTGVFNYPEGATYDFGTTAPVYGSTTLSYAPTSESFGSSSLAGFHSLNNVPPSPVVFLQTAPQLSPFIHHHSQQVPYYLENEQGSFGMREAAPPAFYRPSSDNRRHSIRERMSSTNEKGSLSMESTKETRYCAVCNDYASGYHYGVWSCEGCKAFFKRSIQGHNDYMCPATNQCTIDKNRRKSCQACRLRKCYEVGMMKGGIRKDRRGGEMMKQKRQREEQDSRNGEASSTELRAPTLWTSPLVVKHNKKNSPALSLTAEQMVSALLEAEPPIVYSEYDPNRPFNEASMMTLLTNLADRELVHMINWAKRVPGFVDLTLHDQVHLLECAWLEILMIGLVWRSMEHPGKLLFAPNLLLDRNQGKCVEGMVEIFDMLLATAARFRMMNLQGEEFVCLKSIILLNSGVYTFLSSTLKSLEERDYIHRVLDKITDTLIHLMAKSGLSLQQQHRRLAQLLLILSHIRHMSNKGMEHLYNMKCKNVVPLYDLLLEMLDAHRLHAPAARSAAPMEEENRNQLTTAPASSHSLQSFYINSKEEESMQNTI
# How it was run: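 HepG2 cells transiently transfected with multiplexed GAL4-UAS reporter units expressing chimeric NR-Gal4 proteins; 3 nM 6-alpha-fluorotestosterone present. Reporter mRNA measured 24 h after dosing by RT-PCR, FAM labelling, HpaI digest and capillary electrophoresis; gain of signal versus DMSO.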
# [15] = test system: chicken Androgen Receptor (AR), gene 422165; assay: ATG_chAR_XSP1: Attagene TRANS-FACTORIAL Multi-Species (XSP1) HepG2 Assay for chicken Androgen Receptor (AR) (AID 2283768)
# How it was run: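 HepG2 cells transiently transfected with multiplexed GAL4-UAS reporter units expressing chimeric chicken AR-Gal4; 3 nM 6-alpha-fluorotestosterone for partial AR stimulation; 24 h after dosing, reporter mRNA by RT-PCR and capillary electrophoresis, gain-of-signal versus DMSO.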
# [16] = test system: frog Estrogen Receptor (ESR1), gene 398734; assay: ATG_frER1_XSP1: Attagene TRANS-FACTORIAL Multi-Species (XSP1) HepG2 Assay for frog Estrogen Receptor (ESR1) (AID 2283777)
# How it was run: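 Read-out: fluorescent reporter mRNA via RT-PCR, HpaI digestion and capillary electrophoresis, after 24 h chemical exposure of transiently transfected human HepG2 cells expressing exogenous NR-Gal4 chimeras. DMSO served as baseline for positive-direction fitting.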
# [17] = test system: zebrafish Estrogen Receptor (ESR2A), gene 317734; assay: ATG_zfER2a_XSP1: Attagene TRANS-FACTORIAL Multi-Species (XSP1) HepG2 Assay for zebrafish Estrogen Receptor (ESR2A) (AID 2283778)
# How it was run: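 HepG2 cells transiently transfected with multiplexed GAL4-UAS reporter units and chimeric NR-GAL4 receptors; 24 h compound exposure with 3 nM 6-alpha-fluorotestosterone present. Reporter mRNA quantified by RT-PCR and capillary electrophoresis, gain-of-signal fitted relative to DMSO.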
# [18] = test system: turtle Estrogen Receptor (ESR1), gene 101933533; assay: ATG_trERa_XSP1: Attagene TRANS-FACTORIAL Multi-Species (XSP1) HepG2 Assay for turtle Estrogen Receptor (ESR1) (AID 2283781)
# How it was run: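 HepG2 cells transiently transfected with GAL4-UAS reporter units and chimeric NR-Gal4 constructs, dosed for 24 h with 3 nM 6-alpha-fluorotestosterone present. Reporter mRNA was quantified by RT-PCR, fluorescent labelling and capillary electrophoresis, with gain of signal fitted relative to DMSO.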
# [19] = ACEA_ER_AUC_viability: ACEA Biosciences xCELLigence Real-Time Cell Analysis on Estrogen Receptor Agonism for Viability (AID 2283782);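 further: continuous compound exposure with impedance area under curve over 80 h; hit means loss of impedance signal meaning reduced cell growth or viability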
# How it was run: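 T-47D human breast cells in phenol red-free RPMI1640 with 10% charcoal-stripped FBS were dosed with an 8-point 1:4 dilution series from 100 uM top final concentration, in duplicate. Impedance-based growth was followed for 80 h; AUC analysed versus DMSO.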
smiles,measurement,setting,value
CCOP(=S)(OCC)SCCSCC,AC50,[1],78.1 µM (active)
same,AC50,[2],80.6 µM (active)
CN(C)[C@@H]1C(=O)C(C(N)=O)=C(O)[C@@]2(O)C(=O)C3=C(O)c4c(O)cccc4[C@@](C)(O)[C@H]3[C@H](O)[C@@H]12,AC50,[3],50 µM (active)
same,AC50,[4],50 µM (active)
same,AC50,[5],44.7 µM (active)
same,AC50,[6],78.6 µM (active)
same,AC50,[7],83.4 µM (active)
same,AC50,[8],89.6 µM (active)
same,AC50,[9],714 nM (active) and 72.3 µM (active)
same,AC50,[1],50 µM (active)
same,AC50,[2],50 µM (active)
CCc1cnc(C2=NC(C)(C(C)C)C(=O)N2)c(C(=O)O)c1 (configuration not stated),outcome,[1],inactive
same,outcome,[2],inactive
CCOP(=S)(OCC)Oc1ccc([N+](=O)[O-])cc1,AC50,[9],26.9 µM (active)
same,outcome,[1],inactive
same,outcome,[2],inactive
Nc1c(Cl)cc([N+](=O)[O-])cc1Cl,AC50,[1],58.4 µM (active)
same,AC50,[2],50 µM (active)
CCCCOC(=O)[C@@H](C)Oc1ccc(Oc2ccc(C#N)cc2F)cc1,AC50,[1],27.6 µM (active)
same,AC50,[2],62.3 µM (active)
O=c1ccc(=O)[nH][nH]1,outcome,[9],inactive
O=[N+]([O-])c1cc(C(F)(F)F)c(Cl)c([N+](=O)[O-])c1Nc1ncc(C(F)(F)F)cc1Cl,outcome,[4],inactive
same,outcome,[5],inactive
same,AC50,[1],8.38 µM (active)
same,AC50,[2],10.6 µM (active)
CCC(=O)Nc1ccc(Cl)c(Cl)c1,outcome,[9],inactive
same,outcome,[1],inactive
same,AC50,[2],20.7 µM (active)
CCCOCC(=Nc1ccc(Cl)cc1C(F)(F)F)n1ccnc1,AC50,[9],36.8 µM (active)
same,outcome,[10],inactive
same,outcome,[11],inactive
same,outcome,[12],inactive
same,AC50,[13],2.94 µM (active)
same,AC50,[1],22.7 µM (active)
same,AC50,[2],6 µM (active)
same,outcome,[14],inactive
CSC1=N[C@@](C)(c2ccccc2)C(=O)N1Nc1ccccc1,outcome,[9],inactive
same,AC50,[1],31.6 µM (active)
same,AC50,[2],18.1 µM (active)
C#CC(C)(C)NC(=O)c1cc(Cl)cc(Cl)c1,AC50,[15],26.4 µM (active)
same,outcome,[11],inactive
same,AC50,[12],52.6 µM (active)
same,AC50,[13],56.3 µM (active)
same,outcome,[1],inactive
same,AC50,[2],26.4 µM (active)
same,outcome,[16],inactive
same,outcome,[17],inactive
same,AC50,[14],50 µM (active)
same,AC50,[18],64.3 µM (active)
CCOP(=O)(SC(C)CC)N1CCSC1=O (configuration not stated),outcome,[9],inactive
same,outcome,[2],inactive
CCOP(=S)(OCC)OC(Cl)C(Cl)(Cl)Cl (configuration not stated),outcome,[9],inactive
CCOP(=O)(NC(C)C)Oc1ccc(SC)c(C)c1 (configuration not stated),outcome,[9],inactive
same,AC50,[1],9.92 µM (active)
same,AC50,[2],32.7 µM (active)
CCCSP(=O)(OCC)Oc1ccc(Br)cc1Cl (configuration not stated),outcome,[9],inactive
same,outcome,[1],inactive
same,outcome,[2],inactive
CC1(C(=O)Nc2ccc(O)c(Cl)c2Cl)CCCCC1,outcome,[9],inactive
same,AC50,[1],64.9 µM (active)
same,AC50,[2],50 µM (active)
CCc1cccc(C)c1N(C(=O)CCl)C(C)COC (configuration not stated),outcome,[10],inactive
same,outcome,[11],inactive
same,AC50,[12],35.8 µM (active)
same,AC50,[13],48.9 µM (active)
same,outcome,[1],inactive
same,outcome,[2],inactive
same,AC50,[16],3.42 µM (active)
same,outcome,[17],inactive
same,AC50,[14],9.46 µM (active)
same,AC50,[18],17.4 µM (active)
same,outcome,[19],inactive
